A selection: hits, their analogues and other compounds. The true share with any hit is near 21%.
Pf growth 48h – P. falciparum growth inhibition at 48 hours (one generation); 310,000 compounds, 5.9% hits; Potency, µM (titrated, usually from 28.7 µM), for the others: at the highest dose activity change, negative = inhibition, usual class: inhibitors; P. falciparum luciferase growth in erythrocytes, 48 h; also: potency is read from the fitted curve at half-maximal effect; % is scaled to controls: 0 for no effect and ±100 for the full control effect
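Luminescence readout; reporter = integrated firefly luciferase in P. falciparum. RBC culture at 2% hematocrit, 0.1% parasitemia final, 37 C/5% CO2; decreased signal taken as growth inhibition.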
HCMV inh – blocks human cytomegalovirus replication; HFF cells, HCMV-luciferase reporter, 72 h; active compounds read low; activity change, negative = inhibition, % at 57.5 µM; 410,000 compounds, 4.5% hits; AID 1259415; in the data active = activity change below about -60%; inconclusive = no clear call, values can overlap the other calls; inactive = above about -39%; also: % is scaled to controls: 0 for no effect and ±100 for the full control effect
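Two compound doses tested in HFFs infected with HCMV-luciferase, MOI 1 PFU/cell, 72 h at 37C. Lysate luminescence read with OneGlo; data normalized against buffer-only and 10uM Salinomycin inhibitor controls.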
Pf growth 96h – P. falciparum growth inhibition at 96 hour, primary screen for plastid delayed-death inhibitors | P. falciparum luciferase reporter growth, 96 h | Potency, µM (top dose mostly 28.7 µM), for the others: top-dose activity change, negative = inhibition, most hits filed as inhibitors | 320,000 compounds, 6.9% hits; also: potency is read from the fitted curve at half-maximal effect; % is scaled to controls: 0 for no effect and ±100 for the full control effect
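P. falciparum expressing integrated firefly luciferase, in erythrocytes at 2% hematocrit, 0.05% parasitemia, incubated with compounds 96 h at 37 C, 5% CO2. Growth inhibition read as loss of luminescence; two-generation exposure targets delayed-death apicoplast inhibitors.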
HCV inh – HCV inhibition | Huh7.5.1 HCVcc-Cre infection, luciferase reporter, 44 h | Potency, µM (titrated, usually from 41.8 µM), for inactives: top-dose activity change, negative = inhibition, most hits filed as inhibitors | 340,000 compounds, 3.4% hits | AID 651820; also: potency is read from the fitted curve at half-maximal effect; % is scaled to controls: 0 for no effect and ±100 for the full control effect
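A cell-based infection assay in which seeded cells (1,000 per well) receive test compound after 4 h, are inoculated with HCVcc-Cre at approximately 0.5 moi, and are incubated 44 h before luminescence detection.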
Shiga inhibitor – blocks Shiga toxin action in Vero cells; 290,000 compounds, 9.2% hits; Vero cells, Shiga toxin protein synthesis inhibition reporter; inhibition, % at 38.7 µM; AID 2315; in the data active = inhibition mostly above about 28%, no sharp cut-off; inactive = mostly below about 43%; also: 0% is about no effect
CHX counter – counter-screen hit for Shiga toxin inhibitors, cycloheximide | max response, % | AID 2314 | cell reporter, cycloheximide protein synthesis inhibition counterscreen | 300,000 compounds, 12% hits; in the data active = max response mostly above about 13%, no sharp cut-off; inactive = mostly below about 14%; also: read at 38.3 µM for the half of the compounds with a filed dose; 0% is about no effect
The depositor's hits bear a star; i = inactive; ? = inconclusive; / = no result given; [ ] = remark or other dose. Unless noted, calls follow the shape of the dose curve; as a rule, active = well fitted inhibition curve with a large enough effect; inconclusive = small, poorly fitted or top-dose-only effect, or another doubt; inactive = no such curve, though single readings can be large or run the other way.

SMILES	Pf growth 48h	HCMV inh	Pf growth 96h	HCV inh	Shiga inhibitor	CHX counter
COc1ccc(N2CCN(S(=O)(=O)c3ccc4c(c3)NC(=O)C(C)S4)CC2)cc1 (stereo unspecified)	7%	0	?	?	-13	-1
Cc1ccc(S(=O)(=O)N2c3ccccc3OCC2C(C)(C)C)cc1 (stereo unspecified)	9.3µM*	-14	?	-6%	-3	-2
CC(C)c1nc2ccc(Br)cn2c1NC1CCCC1	?	-31	-9%	-7%	-16	-2
Cn1ccnc1SCC(=O)Nc1ccc2nc(SCC(=O)NC3CC3)sc2c1	46%	/	?	-1%	113*	33*
CC(C)c1nc2sc3c(c2c(=O)o1)CCCC3	25%	28	5%	11%	2	-1
N#C/C(=C\c1ccc(OCc2ccc(F)cc2)cc1)C(=O)Nc1cccc(C(=O)O)c1	-3%	-75*	-1%	34%	42	3
CC(CN1CCN(C/C=C/c2ccccc2)CC1)c1ccccc1 (stereo unspecified)	12%	0	-15%	-12%	/	-3
CC1CC(C)CN(C(=O)c2ccc(N3CC4CC(C3)c3cccc(=O)n3C4)c([N+](=O)[O-])c2)C1 (stereo unspecified)	-16%	-3	?	1%	-11	-3
Cc1onc(-c2ccccc2)c1C(=O)Nc1nnc(C(C)(C)C)s1	40%	5	4%	20%	-3	-2
O=C(OCC#CCSc1nnc(-c2ccc(Br)cc2)o1)c1ccco1	43%	33	4%	?	47*	19*
COc1cc(CC2COC(=O)C2(O)Cc2ccc(O)c(OC)c2)ccc1O (stereo unspecified)	-19%	?	1%	?	-5	-6
N#C/C(=C(/O)c1ccco1)c1nc2ccccc2s1	74%	48	70%	7%	66*	38*
CCOC(=O)c1cccc(C(=O)Nc2nc3ccc(OC)cc3s2)n1	367%	29	331%	-4%	39*	21
COc1ccc(C)cc1S(=O)(=O)Nc1ccc2c(c1)OCCO2	24%	16	?	-1%	/	2
O=C(Nc1ccc(Cl)c(Cl)c1)O/N=C/c1ccncc1	?	?	2%	2%	24	16
Cc1ccc(C2C=C(c3ccccc3)Nc3nc(NS(C)(=O)=O)nn32)cc1 (stereo unspecified)	/	43	/	/	/	/
N#Cc1c(-c2cccnc2)c2c([nH]c1=S)CCCC2	?	-33	119%	-2%	-25	-4
COc1ccccc1CNC(=O)c1cccc(-c2ccc(C)c3ccccc23)n1	?	39	15µM*	-8%[8.37 µM]	-13	11
CCNc1nc(Oc2ccc(C(=O)OC)cc2)nc(SC)n1	?	15	?	?	19	4
CCOc1ccc(-n2c(SCC(=O)Nc3ccc(F)cc3)nc3c([nH]c4ccccc43)c2=O)cc1	/	-3	/	/	/	/
Nc1nc(-c2ccc(-c3ccccc3)cc2)cs1	i	-1	472%	10µM*	151*	62*
O=C(CCCc1c[nH]c2ccccc12)NCc1cccs1	11%	16	15%	-15%	15	-1
Cc1cc(C)c(S(=O)(=O)n2ccc(-c3ccc(OCCN(C)c4ccccn4)cc3)n2)c(C)c1	1.9µM*	19	7.4µM*	?	-3	0
CN(C(=O)COc1ccccc1C(=O)NCCOc1ccccc1)c1ccccc1	?	-93*	?	8.9µM*	-10	-3
COc1cc(C2CC(c3ccccc3)=NN2c2ccccc2)ccc1OCC(=O)O (stereo unspecified)	2%	19	?	7%	-1	-5
SMILES	Pf growth 48h	HCMV inh	Pf growth 96h	HCV inh	Shiga inhibitor	CHX counter
Cc1ccc(C(OC(=O)c2ccco2)C(=O)NC2CCCCC2)cc1 (stereo unspecified)	7%	-98*	?	1%	41	2
CCCCN1CNC(=S)N(Cc2ccccc2)C1	9%	4	9.3µM*	37%	-16	-1
CNC(=O)c1nnsc1S(=O)c1ccc(Cl)cc1 (stereo unspecified)	15µM*	-8	?	?	98*	55*
O=C(CC(C(=O)O)c1cccc(Cl)c1)c1ccccc1 (stereo unspecified)	-6%	18	25%	7%	-3	1
CC(=O)c1cccc(NC(=O)C2CC(=O)N(C3CCCC3)C2)c1 (stereo unspecified)	/	3	/	2%	/	/
Cc1nnc2sc(-c3cccc(F)c3)nn2c1=O	?	-15	?	-3%	-6	-2
COc1cc(OC)c(C(=O)NNC(=S)NC2CCCCC2)cc1OC	3%	?	0%	0%	-14	-4
C/C(=N\NC(=O)c1cccc(N/N=C(\C)c2cc(O)ccc2O)c1)c1cc(O)ccc1O	?	-78*	?	?	88*	32*
